Sampled rows, rich in hits. Any-hit rate of the full collection: about 10%.
JMJD2A Tudor inh: qHTS Assay for Inhibitors of JMJD2A-Tudor Domain; Lysine-specific demethylase 4A (Homo sapiens), O75164; Potency, µM (series often up to 114 µM), without a hit: at the top dose activity change, negative = inhibition, hits mostly inhibitors; 4.4% of 390,000 active; AID 504339, 2011; AlphaScreen JMJD2A-Tudor / H3K4me3 peptide binding; note: potency is the fitted concentration of half-maximal effect; % is set by controls: 0 for no effect and ±100 for the full control effect; nearly all actives have a fitted effect of over 50% in size
BAZ2B block: qHTS Assay for Inhibitors of BAZ2B; Bromodomain adjacent to zinc finger domain protein 2B (Homo sapiens), Q9UIF8; AlphaScreen BAZ2B-H3K14Ac peptide displacement; Potency, µM (titrated, usually from 114 µM), for inactives: at the highest dose activity change, negative = inhibition, actives largely listed as inhibitors; 4.4% of 360,000 active; AID 504333, 2011; note: potency is the fitted concentration of half-maximal effect; % is set by controls: 0 for no effect and ±100 for the full control effect; nearly all actives have a fitted effect of over 60% in size
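Multi-concentration screen (max 110 uM) measuring displacement of acetylated histone H3 peptide from BAZ2B by AlphaScreen, using 50 nM protein, 50 nM peptide and 10 ug/mL streptavidin donor plus Ni-chelate acceptor beads.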
HP1b chromo inh: HTS for Inhibitors of HP1-beta Chromodomain Interactions with Methylated Histone Tails. AlphaScreen HP1-beta / biotin-H3K9me3 peptide binding. Chromobox protein homolog 1 (Homo sapiens), P83916. 0.56% of 390,000 active. Potency, µM (highest dose often 114 µM), without a hit: top-dose activity change, negative = inhibition, usual class: inhibitors; note: potency is the fitted concentration of half-maximal effect; nearly all actives have a fitted effect of over 70% in size
Target sequence (P83916 whole entry, looked up): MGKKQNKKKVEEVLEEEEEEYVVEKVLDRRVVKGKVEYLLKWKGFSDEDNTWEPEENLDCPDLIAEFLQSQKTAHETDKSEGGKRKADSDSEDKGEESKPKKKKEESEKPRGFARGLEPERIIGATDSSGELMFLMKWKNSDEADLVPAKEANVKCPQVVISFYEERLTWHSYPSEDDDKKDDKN
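HP1-beta protein (50 nM final) preincubated 30 min at room temperature with biotinylated H3(1-18)K9me3 peptide (50 nM) in PBS pH 7.4, 0.01% Tween-20, then compound added for 30 min. AlphaScreen streptavidin donor/nickel chelate acceptor beads (10 ug/mL final), 30 min dark, luminescence read.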
CtBP-E1A inh: qHTS Assay for Inhibitors of the CtBP/E1A Interaction; CtBP / adenovirus E1A interaction (AlphaScreen); AlphaScreen GST-E1A/His-CtBP binding, 1536-well; hits give low values; activity change, % (no concentration beside the values); 0.49% of 340,000 active; in the data active = activity change below about -65%; inconclusive = mostly about -30% to -63%; note: % is set by controls: 0 for no effect and ±100 for the full control effect
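Protein mix (5X: 125 nM each GST-E1A, His-CtBP) was incubated with pinned compound 2 h at 37 deg C in dark, in 50 mM Tris pH 8.0 buffer with 300 mM NaCl. Glutathione donor and nickel acceptor beads followed; AlphaScreen signal read after 1 h.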
Six1-Eya2 blk: qHTS Assay for Inhibitors of the Six1/Eya2 Interaction; AlphaScreen GST-Six1/His-Eya2 binding, biochemical; hits give low values; AID 651725, 2012; activity change, % (concentration not given with the values); Homeobox protein SIX1 (Homo sapiens) + Protein phosphatase EYA2 (Homo sapiens), …; 0.56% of 360,000 active; in the data active = activity change below about -65%; inconclusive = mostly about -30% to -63%; note: % is set by controls: 0 for no effect and ±100 for the full control effect
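Compounds are tested against tagged Six1 and Eya2 proteins bridged by glutathione donor and nickel acceptor beads; after a one-hour incubation at 37 °C without light, AlphaScreen emission is recorded.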
G9a block: qHTS Assay for Inhibitors of Histone Lysine Methyltransferase G9a | Potency, µM (series often up to 102 µM), for the others: top-dose activity, negative = inhibition, hits mostly inhibitors | 8.8% of 350,000 active | G9a H3K9 monomethylation, AlphaScreen, 2 h | AID 504332, 2011 | Histone-lysine N-methyltransferase EHMT2 (Homo sapiens), Q96KQ7; note: potency is the fitted concentration of half-maximal effect; % is set by controls: 0 for no effect and ±100 for the full control effect; nearly all actives have a fitted effect of over 75% in size
Target sequence (Q96KQ7 913-1193 limits assumed): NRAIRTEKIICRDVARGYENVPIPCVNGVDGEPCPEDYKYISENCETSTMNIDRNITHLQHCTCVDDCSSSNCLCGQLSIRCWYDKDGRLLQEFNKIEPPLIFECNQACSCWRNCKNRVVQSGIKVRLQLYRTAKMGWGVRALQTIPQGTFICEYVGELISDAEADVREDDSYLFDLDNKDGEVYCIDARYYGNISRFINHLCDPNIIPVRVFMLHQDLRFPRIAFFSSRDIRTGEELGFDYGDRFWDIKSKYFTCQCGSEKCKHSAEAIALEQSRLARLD
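Chemiluminescent proximity detection of H3K9 monomethylation, read after 10 min bead incubation in the dark. Reaction: 20 nM G9a, 500 nM biotin-H3K9 peptide, 20 uM SAM cofactor, 2 h, room temperature, following 15 min enzyme-compound preincubation.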
Active calls of the source: *; u = inconclusive; x = no result given; ! = repeats disagree; [ ] = remark or other dose. Unless noted, calls come from the whole dose curve; as a rule, active = well fitted inhibition curve with a large enough effect; inconclusive = small, poorly fitted or top-dose-only effect; inactive = no such curve, though single readings can be large or run the other way.

SMILES	JMJD2A Tudor inh	BAZ2B block	HP1b chromo inh	CtBP-E1A inh	Six1-Eya2 blk	G9a block
CN1CCN(P(=O)(c2ccccc2)c2nc3ccccc3s2)CC1 (stereo not drawn)	-12.2%	-2.9%	27.9%	1.3	1.4	-5.9%
O=C(NCc1ccccc1)c1cccc(Nc2nc3ccccc3n3nnnc23)c1	-27.4%	-15.5%	u	x	x	4.6%[59 µM]
CCC1(C)OC(c2ccccc2)=C/C(=C/C=C2C(=O)NC(=O)NC2=O)O1 (stereo not drawn)	u	39.8µM*	-5.3%	x	7.2	50.1µM*
CN(C)C(Cc1ccc(Cl)cc1)C(=O)c1ccccc1 (stereo not drawn)	-14.9%	-6.3%	12.0%	7.1	1.6	44.7µM*
COc1ccc(C(=O)N/N=C/C23CC[C@@H](O)CC2(O)CC[C@@H]2[C@@H]3CCC3(C)C(C4=CC(=O)OC4)CCC23O)cc1 (stereo partly drawn)	-35.1%	-13.0%	-3.9%	-0.2	5.4	50.1µM*
Cn1ccnc1P(=S)(c1nccn1C)N1CCOCC1	35.5µM*	u	u	3.6	3.2	u
Clc1ccc2c(c1)CCc1cccnc1C2=C1CCNCC1	x	u	x	x	x	-1.2%[59 µM]
c1ccc2c(c1)Nc1ccccc1S2	u	12.6µM*	u	-26.0	-20.4	12.6µM*
c1cncc([C@@H]2CCCCN2)c1	x	x	x	x	x	-1.8%[21.5 µM]
CCOc1cc(/C=C2/C(=O)NC(=O)N(c3ccc(CC)cc3)C2=O)ccc1OC(=O)c1cccs1	79.4µM*	50.1µM*	12.5%	24.2	-13.5	29.4%[0.501 µM]
C[N+]1(CC(O)c2ccccc2)CCCCCC1 (stereo not drawn)	-4.0%	79.4µM*	8.9%	x	7.8	50.1µM*
COc1ccc(CCNC(=O)c2ccc3c(c2)N(Cc2cccc(Cl)c2)C(=O)CS3)cc1OC	-22.9%	-15.6%	13.5%	x	x	u
NS(=O)(=O)c1nc[nH]c1[N+](=O)[O-]	20µM*	x	5.0%	-3.7	8.3	x
CCOC(=O)c1cc2c(cn1)[C@@H](CCO)NC2	44.7µM*	x	12.7%	-22.8	u	x
Cc1nccc2c1[nH]c1ccc(Br)cc12	-21.1%	12.3%	6.6%	1.0	-6.9	11.8%[12.7 µM]
Cn1ccnc1P(=S)(c1nccn1C)c1nccn1C	31.6µM*	u	3.8%	1.6	-23.4	3.55µM*
COc1ccc(CN2CCN(c3ncnc4sc5c(c34)CCCC5)CC2)cc1F	-29.8%	-28.6%	5.1%	x	x	u
COc1cc([C@@H]2c3cc4c(cc3[C@H](O)[C@H]3COC(=O)[C@@H]23)OCO4)cc(OC)c1OC	-18.4%	x	72.5%	x	x	x
COc1ccc(N2C(=O)CS(=O)C(c3ccccc3)C2=O)cc1 (stereo not drawn)	8.91µM*	u	12.6µM*	-9.5	-14.7	0.708µM*
CCOC(=O)c1cc(C)n(CCc2cnc[nH]2)c1C	u	56.2µM*	-15.2%	-7.4	-2.3	u
S=c1[nH]nc(-c2ccc3ccccc3n2)n1-c1ccc2c(c1)OCCO2	44.7µM*	u	8.4%	-13.7	-8.7	x
Cn1c(=O)oc2cc(S(=O)(=O)N3CCC(C(=O)N4CC=C(c5ccccc5)CC4)CC3)ccc21	-15.2%	-3.0%	34.3%	-25.0	-0.2	50.1µM*
O=C(N/N=C/c1c(O)n(Cc2ccco2)c(=O)[nH]c1=O)c1ccccc1	79.4µM*	79.4µM*	27.0%	-84.8*	-85.9*	x
CN1C(=O)C(=Cc2ccc(OCC(=O)Nc3ccccc3)cc2)C(=O)N(C)C1=O	-8.3%	-6.8%	30.1%	-5.0	13.4	x
O=P(Nc1c(Cl)cccc1Cl)(c1ccccc1)c1nc2c(s1)CCCC2 (stereo not drawn)	-10.8%	-6.8%	46.2%	50.2	3.1	11.9%[0.0925 µM]
SMILES	JMJD2A Tudor inh	BAZ2B block	HP1b chromo inh	CtBP-E1A inh	Six1-Eya2 blk	G9a block
CCC1(Oc2ccccc2)C(=O)NC(=O)NC1=O	-13.1%	x	33.9%	7.4	0.1	x
COc1cc(OC)c(OC)cc1/C=C1\C(=O)NC(=O)N(Cc2ccccc2)C1=O	-6.8%	-27.9%	16.7%	11.6	6.0	u
CNC(=O)Oc1ccc2c(c1)[C@]1(C)CCN(C)[C@@H]1N2C	-13.1%	6.2%	8.4%	4.1	-2.3	44.7µM*!
C=CCN(CC(=O)c1sc(C(=O)OCC)nc1C)c1cccc(Br)c1	u	x	-2.1%	-5.1	-8.6	x
COc1ccc2c(c1)CCC1C2CC[C@@]2(C)C1CC[C@@H]2NCCCCCCN1C(=O)C=CC1=O (stereo partly drawn)	x	x	x	x	x	2.51µM*
COc1ccc(OC)c(-n2c(O)c(/C=C3\C(C)=Nc4ccccc43)c(=O)[nH]c2=O)c1	-19.7%	-36.5%	5.8%	-16.3	2.4	50.1µM*
CC1CC(OP(O)(=S)c2ccc(N(C)C)cc2NC(=O)c2cccs2)CC(C)(C)C1 (stereo not drawn)	56.2µM*	50.1µM*	u	-9.6	-27.2	3.98µM*
COc1ccc(C(=O)NC(=S)NNC(=O)c2cccnc2)cc1	-9.2%	13.3%	18.1%	-14.0	-8.7	u
O=c1[nH]c(=O)n(Cc2ccc(F)cc2)c(O)c1C=NCCN1CCCCC1	-28.9%	-29.1%	28.9%	7.0	-0.6	-3.2%[12.7 µM]
CNCCc1cnc[nH]1	x	x	x	x	x	21.2%[59 µM]
CC1CN(C(=O)c2ccc(S(=O)(=O)Nc3ccccc3F)cc2)CC(C)O1 (stereo not drawn)	-7.9%	-2.1%	45.9%	6.5	-1.3	-4.7%
CC(C)(C)C(=O)Cn1c(NCCCl)nc2ccccc21	-10.3%	-21.5%	31.6%	4.2	9.7	39.8µM*
CC1CN(c2ccc([N+](=O)[O-])cc2Cl)CCN1 (stereo not drawn)	-13.8%	-11.3%	20.3%	x	-5.1	39.8µM*
CCCOc1ccc(C(=O)CCC(=O)NNC(=O)c2ccncc2)cc1	-5.9%	5.5%	28.7%	2.6	-1.6	55.8%
O=C(CCn1c(=O)oc2ccccc21)N1CCN(C(c2ccccc2)c2ccccc2)CC1	-23.3%	-4.0%	26.3%	-3.6	-7.3	u
CCCCc1nc2ccccc2c(=O)n1-c1cccc(OC)c1	-7.8%	6.4%	-6.7%	x	x	-8.1%[59 µM]
CCC(C)N1C(=O)NC(=O)C2(Cc3c(ccc4ccccc34)N(C)C2)C1=O (stereo not drawn)	-23.6%	u	-37.0%	-5.3	-8.0	1.78µM*
Cn1ncc2c(NCc3ccc(F)cc3)ncnc21	-29.3%	0.7%	67.7%	x	x	-1.4%[59 µM]
CCN1CCN(C(=O)Cc2coc3ccc4ccccc4c23)CC1	-21.7%	-26.1%	-0.9%	-6.5	-15.3	50.1µM*

Screens as filed in PubChem BioAssay.
